The list is not random: actives were taken first. Their share in the collection is about 3.3%.
PLK1 PBD inh = blocks phosphopeptide binding to human PLK1 polo-box domain; P53350; Plk1 PBD binding of FITC phosphopeptide, fluorescence polarization; Potency, µM, inactives show max response, negative = inhibition, hits mostly inhibitors; 360,000 tested, 2.8% active; AID 720504; note: potency is the fitted concentration of half-maximal effect; series mostly up to about 57 µM; nearly all actives have a fitted effect of over 65% in size
USP1-UAF1 inh = inhibitors of human USP1/UAF1 deubiquitinase; O94782; recombinant USP1/UAF1, Ub-Rhodamine cleavage fluorescence; AID 743255; Potency, µM (series often up to 57.1 µM), inactives show at the highest dose activity change, negative = inhibition, hits mostly inhibitors; 390,000 tested, 0.23% active; note: potency is the fitted concentration of half-maximal effect; nearly all actives have a fitted effect of over 60% in size
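Step one: compound is pinned into 1nM USP1/UAF1 in HEPES pH 7.8 buffer with TCEP. Step two: 15 min room-temperature incubation. Step three: Ub-Rho (150nM final) starts cleavage, tracked by fluorescence over six one-minute reads.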
WRN helicase inh = WRN helicase (human) inhibition. Q14191. WRN helicase unwinding, fluorescent forked duplex, kinetic. Potency, µM (doses to about 114 µM), for the others: at the highest dose activity change, negative = inhibition, most hits filed as inhibitors. 360,000 tested, 0.46% active. AID 651768; note: potency is the fitted concentration of half-maximal effect; nearly all actives have a fitted effect of over 55% in size
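Kinetic red-fluorescence monitoring (525/598 nm) tracks WRN helicase activity after 100 nM fluorophore-quencher forked duplex and 2 mM ATP are added to 20 nM enzyme pretreated 15 min at room temperature with compound.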
USP2a inh = blocks human ubiquitin-specific protease USP2a | USP2 core, Ub-CHOP2 coupled fluorogenic reporter, 485/531 | Potency, µM (highest dose often 38.3 µM), for the others: top-dose activity change, negative = inhibition, actives largely listed as inhibitors | 330,000 tested, 0.01% active;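 note: potency is the fitted concentration of half-maximal effect; plate controls were DMSO wells for no effect and full inhibition by NEM control for full effect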
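Deubiquitinase activity read as fluorescence (485/531 nm) after Ub-CHOP2 cleavage activates the enterokinase reporter on its substrate; USP2 core 10nM, Ub-CHOP2 and substrate 25nM each, 30min compound preincubation then 60min RT; data normalized to NEM, curves fitted.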
PI5P4K alpha inh = inhibitors of human PI5P4K alpha. P48426. PI5P4Kalpha enzyme, ADP-Glo luminescence, 60 min; active compounds read low. max response, %. 330,000 tested, 1.2% active; active = max response of -50% or lower; inconclusive = between -30% and -50%; inactive = -30% or higher; note: value at the top dose of about 77 µM
Target sequence (P48426 whole entry, looked up): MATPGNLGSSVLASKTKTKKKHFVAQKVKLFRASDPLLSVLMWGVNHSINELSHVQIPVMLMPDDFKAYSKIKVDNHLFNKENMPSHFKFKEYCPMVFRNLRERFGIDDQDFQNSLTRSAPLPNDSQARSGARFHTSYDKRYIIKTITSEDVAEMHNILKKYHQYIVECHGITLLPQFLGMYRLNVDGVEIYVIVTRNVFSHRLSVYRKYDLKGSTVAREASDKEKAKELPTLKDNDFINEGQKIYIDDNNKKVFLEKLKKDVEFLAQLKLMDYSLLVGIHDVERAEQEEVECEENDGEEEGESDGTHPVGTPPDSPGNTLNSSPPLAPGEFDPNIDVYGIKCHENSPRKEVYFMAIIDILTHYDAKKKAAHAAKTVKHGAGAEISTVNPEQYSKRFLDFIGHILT
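Reactions run in 0.038 M HEPES pH 7.4, 0.28 mM EGTA, 0.1% CHAPS and 5% DMSO, with PI5P4Kalpha, substrate, compound and 5 microM ATP final, one hour at room temperature. Readout is ADP-Glo luminescence.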
TbPYK confirm = Trypanosoma brucei pyruvate kinase inhibition, cherry-pick confirmation; Potency, µM (highest dose often 76.9 µM), for the others: at the top dose activity change, negative = inhibition, hits mostly inhibitors; shares compounds with PLK1 PBD inh; 890 tested, 67% active; AID 720569; recombinant TbPYK, Kinase-Glo ATP luminescence; note: potency is the fitted concentration of half-maximal effect; nearly all actives have a fitted effect of over 70% in size
TbPYK orthogonal = TbPYK inhibition, orthogonal confirmation; shares compounds with PLK1 PBD inh; recombinant TbPYK, ADP-Glo luminescence, 60 min; Potency, µM (highest dose often 76.9 µM), inactives show at the highest dose activity change, negative = inhibition, actives largely listed as inhibitors; 890 tested, 62% active; AID 720584; note: potency is the fitted concentration of half-maximal effect; nearly all actives have a fitted effect of over 75% in size
* hit, by the source's call; ? = inconclusive; · = no result given; [ ] = remark or other dose. Unless noted, calls come from the whole dose curve; as a rule, active = well fitted curve in the direction sought with a large enough effect; inconclusive = small, poorly fitted or top-dose-only effect, or another doubt; inactive = no such curve, though single readings can be large; an effect the other way counts as inactive or inconclusive. Unless noted, % is set by controls: 0 for no effect and ±100 for the full control effect.

SMILES	PLK1 PBD inh	USP1-UAF1 inh	WRN helicase inh	USP2a inh	PI5P4K alpha inh	TbPYK confirm	TbPYK orthogonal
COc1ccccc1N1CCN(C(=O)c2cn(C)c3ccc(S(=O)(=O)N(C)C4CCCCC4)cc3c2=O)CC1	·	-10.8%	·	·	·	·	·
C[C@@H]1CCCCO[C@H](CN(C)C(=O)C2CCCCC2)[C@@H](C)CN([C@H](C)CO)C(=O)c2cc(N(C)C)ccc2O1	?	3.3%	3.8%	·	1.1	28.2µM*	?
CCc1ccc(NC(=O)c2cc3c(COC(C)=O)cnc(C)c3oc2=O)cc1	·	5.7%	·	·	·	·	·
O=C1C=CC(=O)C(C2=C3C(=O)N(CCc4ccccc4)CC(=O)N3CCC2)=C1	?	-11.9%	39.8µM*	5.6%	-71.7*	0.562µM*	0.891µM*
CS(=O)(=O)N1CCN(c2ccc([N+](=O)[O-])cc2C(F)(F)F)CC1	-16.3%	-13.8%	-5.3%	0.6%	3.4	?	?
O=S(=O)(NCCc1cn2ccsc2n1)c1ccc(Cl)cc1	·	-18.9%	·	·	·	·	·
O=S(=O)(Nc1ccc(F)c(C(F)(F)F)c1)c1ccc(N2CCCCS2(=O)=O)cc1	·	-4.2%	·	·	·	·	·
CC(C)Oc1ccccc1C1C=C(C(=O)O)Nc2ncnn21 (stereo unspecified)	·	-6.4%	·	·	·	·	·
O=S1(=O)C=C(Sc2nnc(-c3ccccc3)o2)c2ccccc21	1.89µM*	-9.8%	?	-5.2%	·	20µM*	22.4µM*
COC(=O)NC1CCS(=O)(=O)C1 (stereo unspecified)	0.0%	-5.3%	4.6%	1.0%	·	·	·
CCc1ccc(C(=O)COC(=O)CNC(=O)Cc2ccccc2)cc1	10.6%	-8.0%	-1.3%	-1.2%	-2.4	·	·
CCOC(=O)C1CCN(C(=O)Cn2nc(C)n3c(cc4c(OC)cccc43)c2=O)CC1	·	-22.5%	·	·	·	·	·
CCN(CC)CCNc1nc(-c2ccco2)c2c(c1C#N)CC(C)(C)OC2	-5.2%	-21.6%	3.4%	1.4%	-4.2	·	·
CCc1ccccc1NC(=O)c1nc2nc(C)cc(C(F)F)n2n1	·	-26.8%	·	·	·	·	·
CC1(C)OC(=O)C(=Cc2ccc(-c3ccc(Cl)c(C(=O)O)c3)o2)C(=O)O1	1.68µM*	-17.6%	44.7µM*	3.8%	?	7.08µM*	17.8µM*
Cc1cccc(C)c1OCC(=O)NCC1(N2CCOCC2)CCCCC1	·	-15.3%	·	·	·	·	·
Cc1ccc(-c2csc3ncn(-n4c(C)ccc4C)c(=O)c23)o1	?	-1.5%	-15.8%	-17.7%	?	-23.7%	?
COC(=O)/C=c1\sc2ncnn2c1=O	?	-16.7%	-15.8%	3.4%	1.1	28.2µM*	28.2µM*
CC[n+]1c(/C=C2/C=C(C)CC(C)C2)sc2ccccc21 (stereo unspecified)	13.4µM*	-16.6%	2.6%	-5.4%	?	?	?
Nc1sc2c(c1C(=O)NC1CCS(=O)(=O)C1)CCCC2 (stereo unspecified)	26.7µM*	-27.3%	2.6%	8.0%	?	14.1µM*	15.8µM*
COc1ccccc1NS(=O)(=O)c1ccc(C)c(C(=O)N2CCN(c3ccc(O)cc3)CC2)c1	-6.6%	-9.4%	-1.0%	-0.3%	-21.0	7.08µM*	15.8µM*
Cn1c(=O)c2[nH]c(=S)n(Cc3ccccc3)c2n(C)c1=O	0.8%	?	-3.9%	·	-3.2	·	·
Cc1cc(NC(=O)C2CCN(S(=O)(=O)c3cccc4nsnc34)CC2)ccc1Br	·	-19.0%	·	·	·	·	·
Cn1c(=S)[nH]c2scc(-c3cccs3)c2c1=O	?	-12.0%	-12.2%	1.2%	?	11.2µM*	14.1µM*
CCc1cc2c(cc3c(=O)n(CC(=O)NC(C)C)nc(CC)n32)s1	·	0.1%	·	·	·	·	·
SMILES	PLK1 PBD inh	USP1-UAF1 inh	WRN helicase inh	USP2a inh	PI5P4K alpha inh	TbPYK confirm	TbPYK orthogonal
Cc1onc(-c2ccccc2Cl)c1C(=O)N1CCCc2ccccc21	-6.3%	-10.6%	-5.9%	1.1%	·	7.94µM*	8.91µM*
CCOC(=O)CCc1c(C)nc(SCC(=O)O)c(C#N)c1C	-20.4%	-14.9%	7.7%	3.5%	·	2.24µM*	7.08µM*
Cc1ccc(S(=O)(=O)N(C)C[C@H]2OCCCC[C@@H](C)Oc3ccc(N(C)C)cc3C(=O)N([C@H](C)CO)C[C@@H]2C)cc1	-9.0%	-26.8%	3.0%	·	-1.5	7.08µM*	7.94µM*
Cc1ccc(S(=O)(=O)CCc2nc3ccccc3s2)cc1C	-1.0%	-15.7%	-4.9%	-0.4%	-1.0	·	·
O=C(O)c1cccnc1SC1CC(=O)N(CCc2ccccc2)C1=O (stereo unspecified)	-7.8%	-4.8%	2.4%	4.3%	·	·	·
Cc1ccc(O)c(N=Nc2ccccc2)n1	-7.8%	?	-4.3%	·	-77.9*	10µM*	15.5%
COCCN(CC(=O)NC1CCCCC1)C(=O)/C=C/C(=O)c1ccc(OC)cc1O	21.2µM*	-14.7%	-21.8%	0.9%	5.9	7.08µM*	12.6µM*
CCc1ccc(NC(=O)NCC2CCN(c3ccc(OC)cc3)C2)cc1 (stereo unspecified)	-9.7%	-6.8%	-4.9%	0.0%	-3.1	?	-29.0%
CCOC(=O)N1CCN(CCC(=O)c2ccc(OC)cc2)CC1	-20.3%	-21.4%	-7.6%	-3.8%	2.1	·	·
CCC(CC)C(=O)Nc1cccc(C(=O)NCc2ccco2)c1	-6.0%	-6.6%	-19.5%[57.1 µM]	-0.9%	·	-7.8%	-15.3%
COc1cc(OC)c(NC(=O)c2c(C)oc3nc(C)nc(N4CCOCC4)c23)cc1Cl	·	-5.8%	·	·	·	·	·

Source: PubChem (National Center for Advancing Translational Sciences (NCATS))
